Pf growth 48h – Primary qHTS for delayed death inhibitors of the malarial parasite plastid, 48 hour incubation; P. falciparum luciferase growth in erythrocytes, 48 h; Potency, µM (series often up to 28.7 µM), most hits filed as inhibitors; actives 5.9% (n = 310,000)
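In quantitative HTS format, infected erythrocytes bearing luciferase-reporter parasites were treated for a single generation at 37 C. Luminescence after adding detection reagent served as the growth measure.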
AMA1-RON2 inh – qHTS for Inhibitors of AMA1-RON; Towards Development of Antimalarial Drug Lead: Primary Screen; actives 0.2% (n = 360,000); Potency, µM (top dose mostly 58.2 µM), usual class: inhibitors; AlphaScreen AMA1-biotinylated RON2 peptide binding; note: nearly all actives have a fitted effect of over 45% in size
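AMA1 (3D7) with his tag at 25 nM final met compounds first, then biotinylated RON2 peptide at 25 nM; detection used donor plus acceptor beads, 10 µg/mL apiece, read by AlphaScreen after 30 min at room temperature.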
AmpC no deterg – qHTS Inhibitors of AmpC Beta-Lactamase (assay without detergent) | AmpC nitrocefin hydrolysis, absorbance 480 nm, 0.0001% Triton | Potency, µM (top dose mostly 57.1 µM), actives largely listed as inhibitors | actives 0.52% (n = 330,000) | AID 485341, 2010; note: nearly all actives have a fitted effect of over 20% in size
Target sequence (P00811 whole entry, looked up): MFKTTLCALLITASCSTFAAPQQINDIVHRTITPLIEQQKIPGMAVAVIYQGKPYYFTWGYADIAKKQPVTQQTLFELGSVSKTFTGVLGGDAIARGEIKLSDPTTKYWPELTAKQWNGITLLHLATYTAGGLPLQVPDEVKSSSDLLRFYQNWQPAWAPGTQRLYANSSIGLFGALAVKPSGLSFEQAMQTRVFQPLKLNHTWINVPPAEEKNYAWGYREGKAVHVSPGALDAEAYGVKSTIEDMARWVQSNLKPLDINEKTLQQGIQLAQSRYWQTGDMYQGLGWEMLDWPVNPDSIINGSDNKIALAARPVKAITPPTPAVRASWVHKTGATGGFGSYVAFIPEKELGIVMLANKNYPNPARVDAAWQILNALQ
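20 mM phosphate pH 7.0 + 0.01% (detergent screen) or 0.0001% Triton X-100; 5.3 nM AmpC reagent; cpd preinc 15 min RT; nitrocefin (800 uM stock) to start; A480 q20 s × 4 min; Activity was normalised to no-enzyme and no-compound control wells.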
Pf growth 96h – Primary qHTS for delayed death inhibitors of the malarial parasite plastid, 96 hour incubation; P. falciparum luciferase reporter growth, 96 h; Potency, µM (series often up to 28.7 µM), actives largely listed as inhibitors; actives 6.9% (n = 320,000); AID 504834, 2011
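Erythrocytes infected with luciferase-expressing P. falciparum were dispensed at 2% hematocrit and 0.05% parasitemia (final), then incubated with compounds 96 hours at 37 C in 5% CO2. Luminescence after detection reagent addition reported growth.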
HCV inhibitor – qHTS Assay for Inhibitors of Hepatitis C Virus (HCV); Huh7.5.1 HCVcc-Cre infection, luciferase reporter, 44 h; AID 651820, 2012; Potency, µM (series often up to 41.8 µM), most hits filed as inhibitors; actives 3.4% (n = 340,000)
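Seed cells (1,000/well) for 4 h; treat with compound and infect with HCVcc-Cre, moi about 0.5. Incubate 44 h, then detect luciferase activity.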
AmpC inh detg – qHTS Inhibitors of AmpC Beta-Lactamase (assay with detergent); P00811; AmpC hydrolysis of nitrocefin, absorbance 480 nm, 0.01% Triton; Potency, µM (doses to about 114 µM), hits mostly inhibitors; actives 0.041% (n = 370,000); AID 485294, 2010; note: nearly all actives have a fitted effect of over 25% in size
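20 mM phosphate pH 7.0 + 0.01% (detergent screen) or 0.0001% Triton X-100; 5.3 nM AmpC reagent; cpd preinc 15 min RT; nitrocefin (800 uM stock) to start; A480 q20 s × 4 min; Activity was normalised to no-enzyme and no-compound control wells.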
A number is an active result; - = inactive; ? = inconclusive; . = no result given; [ ] = dose if it differs, or a comment. Shown are actives, neighbours in structure and some others; about 11% of the full set was active somewhere. Calls come from the whole dose curve; as a rule, active = well fitted curve in the direction sought with a large enough effect; inconclusive = small, poorly fitted or top-dose-only effect, or another doubt; inactive = no such curve, though single readings can be large; an effect the other way counts as inactive or inconclusive.

SMILES	Pf growth 48h	AMA1-RON2 inh	AmpC no deterg	Pf growth 96h	HCV inhibitor	AmpC inh detg
CC1=Nc2ccccc2N=C(NC(=O)CSC(=S)N2CCN(C)CC2)C1c1ccccc1 (centres undefined)	?	-	-	?	-	-
CCCCC1=CC2=CC(=O)C(C)(OC(=O)CC)C(=O)C2=CN1C1CCCCC1 (centres undefined)	?	-	-	9.3µM	-	-
O=C(CCN1C(=O)c2ccccc2S1(=O)=O)NCc1ccccc1	-	-	-	-	-	?
N#Cc1cccc(NC(=O)Cn2nc(Cc3ccncc3)c3ccccc3c2=O)c1	.	.	.	.	.	-
COc1ccc(C2CC(=O)c3cc(-c4nc(-c5ccc(C)cc5)cs4)c(=O)[nH]c3C2)cc1 (centres undefined)	.	.	.	.	.	-
CCN(CC)c1ccc(/C=C2\SC(=O)N(C(C)C)C2=O)o1	?	-	-	?	10µM	-
Cc1ccc2c(c1)N(C(=O)CCC(=O)NCc1cccc(F)c1)CC(C)O2 (centres undefined)	.	.	.	.	.	-
Cn1c(=O)oc2cc(S(=O)(=O)NC(Cc3ccccc3)C(=O)NCc3ccccc3Cl)ccc21 (centres undefined)	.	.	.	.	.	-
Nc1nc(N2CCCCC2)c(C=O)c(N2CCCCC2)n1	-	-	-	-	-	-
COCc1c(Br)c(C)nc(OCC(=O)N/N=C/c2cc(C)n(-c3ccc([N+](=O)[O-])cc3)c2C)c1C#N	12µM	-	-	?	?	-
CCOC(=O)c1c2c(n(-c3ccc(OC)cc3)c1C)C(=O)C(=O)c1ccccc1-2	.	?	.	.	7.9µM	.
CCCCCC(=O)Nc1ccc(Cc2ccncc2)cc1	-	-	-	12µM	-	-
CCN1C(=O)[C@H]2[C@@H](c3ccc(OC)cc3)N3C(=O)CN(CC4CC4)C(=O)[C@@]3(C)[C@H]2C1=O	-	-	-	-	10µM	-
CCOc1cccc(C(=O)Nc2ccc3oc(-c4cccnc4)nc3c2)c1	?	-	-	?	10µM	-
N#Cc1ccccc1OCC(=O)NCC1(N2CCCCC2)CCCCC1	3.3µM	-	-	-	-	-
COc1cc(/C=C2\SC(=S)NC2=O)ccc1OS(=O)(=O)c1ccccc1	-	.	-	-	-	-
Cc1cc(C)c(S(=O)(=O)NCC(c2ccco2)N2CCc3ccccc3C2)c(C)c1 (centres undefined)	9.28µM	-	-	?	-	-
O=C(c1ccccc1)N1CCN(C(=O)c2nn3c(C(F)(F)F)cc(-c4ccco4)nc3c2Br)CC1	10µM	-	-	-	?	-
CCN(CC)c1ccc(NC(=O)C2CCN(S(=O)(=O)c3ccc4c(c3)oc(=O)n4C)CC2)c(C)c1	.	.	.	.	.	-
COc1ccc(C(=O)C2CCCN(C(=O)Cn3ccc(C)n3)C2)cc1OC (centres undefined)	-	-	-	?	-	-
Cc1ccc(OC(=O)c2cc(-c3ccc4c(c3)OCCO4)on2)cc1C	.	.	.	.	.	-
O=C(Cn1c(=O)oc2cc(S(=O)(=O)N3CCCC3)ccc21)Nc1ccc(F)cc1F	.	.	.	.	.	-
Cc1nn2c(=O)cc(COC(=O)c3cccs3)nc2s1	.	.	.	.	.	-
CCOc1ccc(S(=O)(=O)N2CCN(C(=S)NCc3ccco3)CC2)cc1	2.94µM	-[11.6 µM]	-	2.33µM	-	-
CC(C)(C)n1nnnc1C(c1cccc(C#N)c1)N1CCCc2ccccc21 (centres undefined)	9.28µM	-	-	-	-	?
Cc1ccc(NC2=NCC(=O)N2C2CCCC2)cc1	-	-	-	5.9µM	-	-
CC(=O)N1CCOc2cc(S(=O)(=O)NCc3ccccc3Cl)c(C)cc21	.	.	.	.	.	-
